# Measurements: the supplement of paper PMC8728848
# Shown is part of a subset that was picked to be rich in the strongest signals.
# B1: rMpL (Macrolepiota procera) (protein)
# chain: MSTQVSSGRTYKITNVIAGTVIDLSGEDNKSIIGYPYHSGKNQQWTFNWTGKAWTLRSASSGSYLGIEGTPAGGTRLVAVNDPFEWHIWRDEANENAFRIFVPFTNYNLDLSGYGDTTPGTPVQLWWTWEGLHQTWTIDRP
# Tests used:
# Assay in all cases: glycan array binding signal (z-score within array); higher = stronger binding
# Details in all cases: glycan notation: IUPAC condensed, linker removed
# [1] = target: Fuc(a1-2)Gal(b1-3)GalNAc(b1-3)Gal
# Outline: (§1)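 Columns mapping to the same glycan were averaged after glycan names were converted to IUPAC-condensed notation. The data come from 3228 arrays in the Consortium for Functional Glycomics database, limited to those with an available protein sequence. Binding is reported as a within-array Z-score averaged across arrays of one protein sequence and across linkers.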
# [2] = target: Fuc(a1-2)Gal(b1-3)GlcNAc(b1-3)[Fuc(a1-2)Gal(b1-3)GlcNAc(b1-6)]GalNAc
# Outline: as §1
# [3] = target: Fuc(a1-2)Gal(b1-4)GlcNAc(b1-3)Gal(b1-4)GlcNAc(b1-3)Gal(b1-4)GlcNAc
# Outline: as §1
# [4] = target: Fuc(a1-2)Gal(b1-4)GlcNAc(b1-3)GalNAc
# Outline: as §1
# [5] = target: Fuc(a1-2)[Gal(a1-3)]Gal(b1-3)GlcNAc(b1-2)Man(a1-3)[Fuc(a1-2)[Gal(a1-3)]Gal(b1-3)GlcNAc(b1-2)Man(a1-6)]Man(b1-4)GlcNAc(b1-4)GlcNAc
# Outline: as §1
# [6] = target: Fuc(a1-2)[Gal(a1-3)]Gal(b1-4)GlcNAc(b1-2)Man(a1-3)[Fuc(a1-2)[Gal(a1-3)]Gal(b1-4)GlcNAc(b1-2)Man(a1-6)]Man(b1-4)GlcNAc(b1-4)GlcNAc
# Outline: as §1
# [7] = target: Fuc(a1-2)[Gal(a1-3)]Gal(b1-4)[Fuc(a1-3)]GlcNAc
# Outline: as §1
# [8] = target: Fuc(a1-2)[GalNAc(a1-3)]Gal(b1-3)GlcNAc(b1-6)GalNAc
# Outline: as §1
# [9] = target: Fuc(a1-3)[Gal(b1-4)]GlcNAc(b1-6)GalNAc
# Outline: as §1
# [10] = target: Fuc(a1-3)[Gal3S(b1-4)]GlcNAc
# Outline: as §1
# Fuc(a1-4)GlcNAc = target: Fuc(a1-4)GlcNAc
# Outline: as §1
# Gal(a1-3)Gal(b1-4)Glc = target: Gal(a1-3)Gal(b1-4)Glc
# Outline: as §1
# [11] = target: Gal(a1-3)Gal(b1-4)GlcNAc(b1-6)GalNAc
# Outline: as §1
# Gal(b1-3)Gal(b1-4)GlcNAc = target: Gal(b1-3)Gal(b1-4)GlcNAc
# Outline: as §1
# Gal(b1-3)GalNAc = target: Gal(b1-3)GalNAc
# Outline: as §1
# Gal(b1-3)GalNAc(b1-3)Gal = target: Gal(b1-3)GalNAc(b1-3)Gal
# Outline: as §1
# [12] = target: Gal(b1-3)GlcNAc(b1-2)[Gal(b1-3)GlcNAc(b1-6)]Man(a1-6)[Gal(b1-3)GlcNAc(b1-2)Man(a1-3)]Man(b1-4)GlcNAc(b1-4)GlcNAc
# Outline: as §1
# [13] = target: Gal(b1-3)GlcNAc(b1-3)Gal(b1-4)Glc
# Outline: as §1
# [14] = target: Gal(b1-3)GlcNAc(b1-3)Gal(b1-4)GlcNAc(b1-2)[Gal(b1-3)GlcNAc(b1-3)Gal(b1-4)GlcNAc(b1-6)]Man(a1-6)[Gal(b1-3)GlcNAc(b1-3)Gal(b1-4)GlcNAc(b1-2)Man(a1-3)]Man(b1-4)GlcNAc(b1-4)[Fuc(a1-6)]GlcNAc
# Outline: as §1
# [15] = target: Gal(b1-3)GlcNAc(b1-3)Gal(b1-4)GlcNAc(b1-3)Gal(b1-4)GlcNAc(b1-2)[Gal(b1-3)GlcNAc(b1-3)Gal(b1-4)GlcNAc(b1-3)Gal(b1-4)GlcNAc(b1-6)]Man(a1-6)[Gal(b1-3)GlcNAc(b1-3)Gal(b1-4)GlcNAc(b1-3)Gal(b1-4)GlcNAc(b1-2)Man(a1-3)]Man(b1-4)GlcNAc(b1-4)[Fuc(a1-6)]GlcNAc
# Outline: as §1
# [16] = target: Gal(b1-3)GlcNAc(b1-3)Gal(b1-4)GlcNAc(b1-6)[Gal(b1-3)GlcNAc(b1-3)]Gal(b1-4)Glc
# Outline: as §1
# [17] = target: Gal(b1-3)GlcNAc(b1-3)GalNAc
# Outline: as §1
# [18] = target: Gal(b1-4)GlcNAc(a1-6)Gal(b1-4)GlcNAc
# Outline: as §1
# [19] = target: Gal(b1-4)GlcNAc(b1-2)[Gal(b1-4)GlcNAc(b1-4)]Man(a1-3)[Gal(b1-4)GlcNAc(b1-2)[Gal(b1-4)GlcNAc(b1-6)]Man(a1-6)][GlcNAc(b1-4)]Man(b1-4)GlcNAc(b1-4)GlcNAc
# Outline: as §1
# [20] = target: Gal(b1-4)GlcNAc(b1-2)[Gal(b1-4)GlcNAc(b1-4)]Man(a1-3)[GlcNAc(b1-4)][Gal(b1-4)GlcNAc(b1-2)Man(a1-6)]Man(b1-4)GlcNAc(b1-4)GlcNAc
# Outline: as §1
# [21] = target: Gal(b1-4)GlcNAc(b1-3)Gal(b1-4)GlcNAc(b1-2)[Gal(b1-4)GlcNAc(b1-3)Gal(b1-4)GlcNAc(b1-6)]Man(a1-6)[Gal(b1-4)GlcNAc(b1-3)Gal(b1-4)GlcNAc(b1-2)Man(a1-3)]Man(b1-4)GlcNAc(b1-4)GlcNAc
# Outline: as §1
# [22] = target: Gal(b1-4)GlcNAc(b1-3)Gal(b1-4)GlcNAc(b1-2)[Gal(b1-4)GlcNAc(b1-3)Gal(b1-4)GlcNAc(b1-6)]Man(a1-6)[Gal(b1-4)GlcNAc(b1-3)Gal(b1-4)GlcNAc(b1-2)Man(a1-3)]Man(b1-4)GlcNAc(b1-4)[Fuc(a1-6)]GlcNAc
# Outline: as §1
# [23] = target: Gal(b1-4)GlcNAc(b1-3)Gal(b1-4)GlcNAc(b1-3)Gal(b1-4)GlcNAc(b1-2)[Gal(b1-4)GlcNAc(b1-3)Gal(b1-4)GlcNAc(b1-3)Gal(b1-4)GlcNAc(b1-6)]Man(a1-6)[Gal(b1-4)GlcNAc(b1-3)Gal(b1-4)GlcNAc(b1-3)Gal(b1-4)GlcNAc(b1-2)Man(a1-3)]Man(b1-4)GlcNAc(b1-4)[Fuc(a1-6)]GlcNAc
# Outline: as §1
# [24] = target: Gal(b1-4)GlcNAc(b1-3)Gal(b1-4)GlcNAc(b1-3)Gal(b1-4)GlcNAc(b1-3)Gal(b1-4)GlcNAc(b1-2)Man(a1-3)[Gal(b1-4)GlcNAc(b1-3)Gal(b1-4)GlcNAc(b1-3)Gal(b1-4)GlcNAc(b1-3)Gal(b1-4)GlcNAc(b1-2)Man(a1-6)]Man(b1-4)GlcNAc(b1-4)GlcNAc
# Outline: as §1
# [25] = target: Gal(b1-4)GlcNAc(b1-3)Gal(b1-4)GlcNAc(b1-3)Gal(b1-4)GlcNAc(b1-3)Gal(b1-4)GlcNAc(b1-2)Man(a1-3)[Gal(b1-4)GlcNAc(b1-3)Gal(b1-4)GlcNAc(b1-3)Gal(b1-4)GlcNAc(b1-3)Gal(b1-4)GlcNAc(b1-2)Man(a1-6)]Man(b1-4)GlcNAc(b1-4)[Fuc(a1-6)]GlcNAc
# Outline: as §1
binder,measurement,setting,value
B1,glycan array binding signal (z-score),[1],-0.272
same,glycan array binding signal (z-score),[2],-0.078
same,glycan array binding signal (z-score),[3],-0.248
same,glycan array binding signal (z-score),[4],-0.301
same,glycan array binding signal (z-score),[5],-0.259
same,glycan array binding signal (z-score),[6],-0.257
same,glycan array binding signal (z-score),[7],-0.216
same,glycan array binding signal (z-score),[8],-0.353
same,glycan array binding signal (z-score),[9],-0.065
same,glycan array binding signal (z-score),[10],-0.253
same,glycan array binding signal (z-score),Fuc(a1-4)GlcNAc,-0.316
same,glycan array binding signal (z-score),Gal(a1-3)Gal(b1-4)Glc,-0.194
same,glycan array binding signal (z-score),[11],-0.27
same,glycan array binding signal (z-score),Gal(b1-3)Gal(b1-4)GlcNAc,-0.257
same,glycan array binding signal (z-score),Gal(b1-3)GalNAc,-0.273
same,glycan array binding signal (z-score),Gal(b1-3)GalNAc(b1-3)Gal,-0.243
same,glycan array binding signal (z-score),[12],3.42
same,glycan array binding signal (z-score),[13],0.808
same,glycan array binding signal (z-score),[14],2.4
same,glycan array binding signal (z-score),[15],3.58
same,glycan array binding signal (z-score),[16],4.17
same,glycan array binding signal (z-score),[17],0.153
same,glycan array binding signal (z-score),[18],9.59
same,glycan array binding signal (z-score),[19],4.13
same,glycan array binding signal (z-score),[20],1.46
same,glycan array binding signal (z-score),[21],1.23
same,glycan array binding signal (z-score),[22],3.75
same,glycan array binding signal (z-score),[23],4.71
same,glycan array binding signal (z-score),[24],3.24
same,glycan array binding signal (z-score),[25],3.33
